# High-throughput results (PubChem BioAssay)
# PRMT1 inh: PRMT1 (human) inhibition, primary screen | 370,000 compounds, 1.3% hits | inhibition, % at 2.79 µM | AID 652257 | recombinant PRMT1, activity-based probe fluorescence polarization | Q99873;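 active means inhibition above about 21% made by adding two undisclosed values, limit read from the data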
# Target sequence (Q99873 whole entry, looked up): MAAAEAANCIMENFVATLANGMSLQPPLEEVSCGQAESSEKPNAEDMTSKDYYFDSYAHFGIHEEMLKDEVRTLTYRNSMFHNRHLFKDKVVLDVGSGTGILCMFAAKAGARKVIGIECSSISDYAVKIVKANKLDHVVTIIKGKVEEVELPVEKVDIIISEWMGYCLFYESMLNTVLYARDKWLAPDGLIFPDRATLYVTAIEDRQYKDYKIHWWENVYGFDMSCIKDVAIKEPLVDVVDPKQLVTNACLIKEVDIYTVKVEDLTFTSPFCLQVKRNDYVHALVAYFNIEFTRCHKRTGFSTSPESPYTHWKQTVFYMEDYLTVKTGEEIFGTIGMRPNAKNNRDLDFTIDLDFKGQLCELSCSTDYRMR
# LEDGF integ inh: blocks HIV-1 LEDGF/p75-dependent DNA integration; 370,000 compounds, 0.64% hits; inhibition, % at 3.7 µM; AID 743269; TR-FRET IN-LEDGF/p75 DNA integration, Eu/Cy5;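 active means inhibition above the screen-wide mean plus 3 SD, cut at about 13% in these data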;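 further: signal is the Cy5 over europium emission ratio at 671 and 618 nm; 0% = plate median of compound wells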
# UHRF1 binding: human UHRF1 methylated DNA binding inhibitors | UHRF1 binding to methylated oligo, TR-FRET | 370,000 compounds, 0.75% hits | inhibition, % at 4.4 µM | AID 687016; in the data active means inhibition above about 21%;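 further: UHRF1 SRA domain binding a hemimethylated CpG hairpin DNA probe; 0% = median of test compound wells and 100% = reference inhibitor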
# ABHD5-PLIN5 inh: blocks binding of human ABHD5 to perilipin-5; Q00G26+Q8WTS1; Split G. princeps luciferase complementation, luminescence, 4 h; inhibition, % at 4 µM; 360,000 compounds, 0.78% hits;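 active means inhibition above the mean inhibition across every tested compound plus 3 SD, cut at about 22% in these data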;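 further: 0% = DMSO only wells and the 100% control is not disclosed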
# rCAG binder: binds r(CAG) RNA repeats. r(CAG) RNA repeat, TO-PRO-1 dye displacement fluorescence. inhibition, % at 3 µM. 370,000 compounds, 1.3% hits;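 active means inhibition above the plate cutoff, the mean of all test compounds on that plate plus 3 SD, cut at about 35% in these data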;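 further: 0% = DMSO alone and 100% = 100 µM mitoxantrone as full dye displacement; higher means more dye released from RNA so lower well fluorescence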
# MBD2 DNA inh: MBD2-methylated oligo binding inhibition. Q9UBB5. inhibition, % at 4.4 µM. TR-FRET, MBD2 binding to methylated oligonucleotide. 370,000 compounds, 0.31% hits; in the data active means inhibition above about 13%
# IN multimer up: activates HIV-1 integrase multimerization in LEDGF counter-screen. shares compounds with LEDGF integ inh. TR-FRET HIV-1 integrase multimerization, biochemical. activation, % at 7.7 µM. 2,000 compounds, 17% hits; in the data active means activation above about 8.9%
# TR-FRET interf: TR-FRET optical interference, LEDGF/p75 integration counter-screen; inhibition, % at 7.7 µM; TR-FRET optical interference counterscreen, HIV-1 IN multimerization; 2,000 tested, under 10 active; shares compounds with LEDGF integ inh;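 active means inhibition above the mean over all tested compounds plus 3 SD, which no compound reached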;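 further: 0% = integrase with antibodies and DMSO and 100% = antibodies without integrase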
# IN-LEDGF confirm: LEDGF/p75-dependent HIV-1 integration inhibition, confirmation; 2,000 compounds, 36% hits; TR-FRET LEDGF/p75-dependent HIV-1 integration, biochemical; shares compounds with LEDGF integ inh; inhibition, % at 3.7 µM; in the data active means inhibition above about 14%
# The depositor's hits bear a star; x = not tested or not shown. A selection: hits, their analogues and other compounds. The true share with any hit is near 4.1%.
SMILES,PRMT1 inh,LEDGF integ inh,UHRF1 binding,ABHD5-PLIN5 inh,rCAG binder,MBD2 DNA inh,IN multimer up,TR-FRET interf,IN-LEDGF confirm
CN(C)c1ccc(CCN2CCOCC2)cc1,-1,-1,1,-10,0,-1,x,x,x
O=C(NCCO)c1nsnc1NCCCl,12,-1,6,2,1,2,x,x,x
Fc1cccc(-c2ccc3c(c2)CN(c2cccc(Cl)c2)Cc2cnnn2-3)c1,2,34*,7,11,8,7,3,-13,20*
Fc1ccc(N2Cc3ccccc3-n3nncc3C2)cc1,1,21*,1,14,4,2,0,0,19*
COc1ccc(Cc2nccc3cc(OC)c(OC)cc23)cc1OC,-3,33*,19,2,2,4,2,-6,6
COc1cc(C2c3cc(O)c(OC)cc3CC3C(=O)OCC32)ccc1O (stereo not given),3,14*,0,-4,6,1,-1,6,-5
COC(=O)C1=C(c2cccc(C#N)c2)C[C@@H]2CC[C@H]1N2C(=O)NCCOc1ccc(OC)cc1,2,2,-1,1,-8,1,x,x,x
CCN(CC)C(=O)N[C@H]1C[C@@H]2c3cccc4[nH]cc(c34)C[C@H]2N(C)C1,15,1,-6,-10,0,-7,x,x,x
CCOc1ccc(-n2c(CC)nc3ccccc3c2=O)cc1,3,39*,0,-6,-1,8,-1,4,1
O=c1cccc2n1CC1CC2CN(C(c2cccc(F)c2)c2sc3ncnn3c2O)C1 (stereo not given),5,17*,-2,0,1,-5,0,2,1
Cc1ccc(OCCOc2cccc(C=C3C(=O)NC(=O)NC3=O)c2)c(C)c1,13,-3,-4,-5,-2,-1,x,x,x
Oc1ccc(C[C@H]2NCCc3cc(O)c(O)cc32)cc1O,19,55*,30*,8,2,8,18*,-64,30*
CN1C(=O)NC(=O)/C(=C\C=C\c2ccccc2[N+](=O)[O-])C1=O,4,4,-3,x,15,-5,x,x,x
COC1CC2C=C(C)C=CC=CC(=O)NC(c3ccccc3)CC=CCCC(O)CC(=O)C2=C1O (stereo not given),13,22*,19,22*,25,5,5,-24,50*
O=C(O)C(Br)CBr (stereo not given),-1,0,-2,-4,1,-1,x,x,x
O=C(c1cc(-c2ccc(Cl)cc2)n(-c2ccc(Cl)cc2Cl)n1)N1CCOCC1,-4,26*,3,-2,-1,3,0,-2,-8
Cc1ccc(N2C(=O)NC(=O)/C(=C\c3cc(C)n(-c4cc(C(=O)O)cc(C(=O)O)c4)c3C)C2=O)cc1,7,36*,26*,8,11,-1,2,-8,11
COc1ccc(CC2=NCCc3cc(OC)c(OC)cc32)cc1OC,-1,27*,21*,-4,8,6,1,-6,2
CN1C[C@H](CO)C[C@@H]2c3cccc4[nH]cc(c34)C[C@H]21,7,-1,5,-5,-5,-8,x,x,x
CC(C)(C)C(=O)N1Cc2cc(-c3ccccc3)ccc2-n2nncc2C1,-9,15*,1,1,2,-5,-1,7,1
CCC(CO)NC(=O)C1C=C2c3cccc4[nH]cc(c34)CC2N(C)C1 (stereo not given),15,21*,10,-12,6,4,0,-1,5
CO[C@H]1C=C2CCN(C)[C@H]2C2c3cc4c(cc3C(=O)O[C@@H]21)OCO4 (stereo not given in full),2,2,4,-1,0,8,x,x,x
COCCCn1c(N)c(C(=O)OCCOC)c2nc3ccccc3nc21,5,28*,5,-20,2,0,8,-29,1
Cc1c(OC(=O)N(C)C)ccc2c1O/C(=C\c1ccco1)C2=O,17,18*,4,6,25,2,0,-1,-3
Cc1ccc(-c2nc3ccccc3c(=O)n2-c2ccccn2)cc1,4,-8,3,-1,2,7,x,x,x
SMILES,PRMT1 inh,LEDGF integ inh,UHRF1 binding,ABHD5-PLIN5 inh,rCAG binder,MBD2 DNA inh,IN multimer up,TR-FRET interf,IN-LEDGF confirm
O=C(OCc1ccccc1)N1CCC2CC1c1cc(N3Cc4ccccc4-n4nncc4C3)ccc12 (stereo not given),-1,26*,6,12,11,4,2,-6,12
O=C1C(=O)N(c2ccccc2)P(=O)(N(CCCl)CCCl)N1c1ccccc1,5,-5,-1,4,-2,1,x,x,x
O=C1NC(=O)N(c2ccccc2)C(=O)/C1=C/C=C/c1ccco1,15,28*,6,22,12,7,0,-2,19*
O=S(=O)(c1ccc(Cl)cc1)N1Cc2ccc(Br)cc2-n2nncc2C1,4,-2,3,x,1,1,x,x,x
CCc1ccc(N2C(=O)NC(=O)/C(=C\c3cc(C)n(-c4cc(C(=O)O)cc(C(=O)O)c4)c3C)C2=O)cc1,2,29*,14,-3,22,-2,6,-20,21*
CSc1ncc(/C=C2/C(=O)NC(=O)N(C)C2=O)cn1,9,0,-6,-2,1,-2,x,x,x
CN=C(SCc1ccccc1)c1c(O)n(C)c(=O)n(C)c1=O,1,1,0,-4,-1,0,x,x,x
CC(C)C[C@H]1C(=O)N2CCC[C@H]2[C@]2(O)O[C@](NC(=O)[C@@H]3C=C4c5cccc6[nH]cc(c56)C[C@H]4N(C)C3)(C(C)C)C(=O)N12,x,x,x,6,x,x,x,x,x
COc1ccc(-n2c(Cc3ccccc3)nc3ccccc3c2=O)cc1,-1,-2,-3,-2,-7,1,x,x,x
C[C@H](CO)N1C[C@H](C)[C@@H](CN(C)C(=O)Oc2ccc3ccccc3c2)OCc2cnnn2CCCC1=O,-3,-1,-1,-4,2,-4,x,x,x
CCOc1cc2c(cc1OCC)-n1cccc1C(c1ccc(C(C)C)cc1)NC2 (stereo not given),-3,0,-1,-10,-6,2,x,x,x
Cc1cccc(N2C(=O)/C(=C/c3ccc(CN(CCC#N)S(C)(=O)=O)o3)C(=O)NC2=S)c1,41*,25*,7,0,66*,-1,1,-4,36*
CCN(CC)C(=O)Cn1cc(/C=C2\C(=O)NC(=O)N(c3ccccc3F)C2=O)c2ccccc21,-1,18*,0,23*,2,2,2,-6,5
